Test results reported in PubChem BioAssay AID1851 (National Center for Advancing Translational Sciences (NCATS), 2009).
About 5,700 (36%) of roughly 16,000 compounds were called active. Roughly 24% stayed inconclusive and do not appear here. Calls follow the shape of the dose curve; as a rule, active = well fitted curve in the direction sought with a large enough effect; inconclusive = small, poorly fitted or top-dose-only effect, or effect the other way; inactive = no such curve, though single readings can be large or run the other way. This is one part of the list.

molecular target: Cytochrome P450 1A2 (Homo sapiens) (UniProt P05177); experiment: Cytochrome panel assay with activity outcomes; conditions: recombinant CYP, pro-luciferin dealkylation, luminescence, p450-cyp1a2; series mostly up to 57.1 µM
Sequence (P05177 whole entry, looked up): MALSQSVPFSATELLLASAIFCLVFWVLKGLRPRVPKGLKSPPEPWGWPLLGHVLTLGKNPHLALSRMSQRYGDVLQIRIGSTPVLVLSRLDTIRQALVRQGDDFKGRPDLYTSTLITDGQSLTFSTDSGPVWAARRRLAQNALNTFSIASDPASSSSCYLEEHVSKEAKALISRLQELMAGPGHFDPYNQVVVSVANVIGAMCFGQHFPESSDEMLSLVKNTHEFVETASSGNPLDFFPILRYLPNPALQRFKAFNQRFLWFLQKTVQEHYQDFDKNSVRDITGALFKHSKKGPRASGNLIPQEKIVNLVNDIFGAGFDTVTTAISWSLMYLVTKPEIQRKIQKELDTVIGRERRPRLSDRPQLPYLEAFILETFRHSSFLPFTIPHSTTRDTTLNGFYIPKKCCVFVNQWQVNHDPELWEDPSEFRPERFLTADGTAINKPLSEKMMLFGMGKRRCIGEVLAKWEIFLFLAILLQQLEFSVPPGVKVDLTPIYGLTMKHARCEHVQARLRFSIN
% is scaled to controls: 0 for no effect and ±100 for the full control effect.

activity, negative = inhibition, inactive:
COc1ccc(-c2ccc3c(n2)CCCN3C[C@H](O)CN2CCCc3nc(C)c(C)cc32)cc1 -2.83% [at 11.4 µM]
CCCC(c1cc(C(C)(C)C)c(O)cc1C)c1cc(C(C)(C)C)c(O)cc1C -12.3% [at 2.29 µM]
CN(CC(=O)O)Cc1c[nH]c2ccccc12 -14.8% [at 11.4 µM]
NS(=O)(=O)c1cc2c(cc1Cl)N[C@@H](C(Cl)Cl)NS2(=O)=O 1.35% [at 25.6 µM]
CN(C)CCNS(=O)(=O)N(C)C -3% [at 11.4 µM]
OCCCNCc1ccccn1 -20% [at 2.29 µM]
C[C@@H]1NC(=O)C/C=C\[C@@H](C)[C@@H]2C=C[C@H](O)[C@@H](COC(=O)[C@H](C)NC(=O)C/C=C\[C@@H](C)[C@@H]3C=C[C@H](O)[C@@H](COC1=O)O3)O2 -3.28% [at 11.4 µM]
COC(=O)[C@H](C)NC(=O)[C@@H](C)CO -7.75% [at 11.4 µM]

AC50, inactive:
COc1ccc(NC(=O)C(=O)NNC(=O)c2cccs2)c(OC)c1
CN[C@@H]1[C@H](O[C@H]2[C@@H](O[C@@H]3[C@@H](O)[C@@H](O)[C@@H](N=C(N)N)[C@@H](O)[C@@H]3N=C(N)N)O[C@@H](C)[C@]2(O)CO)O[C@H](CO)[C@@H](O)[C@@H]1O
CCCCC[C@H](CC(=O)NO)C(=O)N[C@@H](C(=O)N1CCC[C@H]1CO)C(C)C
COC(=O)C1=C(C)Nc2ncnn2C1c1cccnc1 (configuration not stated)
CCOc1ccc(-c2c[n+](=O)c3c(n2[O-])CCCC3)c(OCC)c1
O=C(NCc1ccco1)c1ccc2c(=O)n(-c3ccccc3)c(=S)[nH]c2c1
COc1ccc(-c2c(C)oc3c(CN4CCN(CCO)CC4)c(O)ccc3c2=O)cc1OC
Cc1noc(C)c1C(=O)N1CCC2(CC1)CN(C(=O)Nc1cccc(F)c1)C2
O=C(c1ccccc1)c1ccc(OCC(O)CN2CCN(Cc3ccccc3)CC2)cc1 (configuration not stated)
COc1ccc(NC(=O)CC2C(=O)N(c3cccc(OC)c3)C(=O)N2C2CCCCC2)cc1 (configuration not stated)
CN1CCc2c(cc(O)c(O)c2Cl)[C@H](c2cccc(Cl)c2)C1
CC(C)CC(=O)N1CCC(N2CCN(c3ccccc3)CC2)CC1
C/C(=N\NC(=O)CC1N=C(Cc2ccccc2)NNC1=O)c1ccc(Cl)cc1Cl (configuration not stated)
CC(=O)NN1C(=O)c2ccc(Oc3ccc([N+](=O)[O-])cc3)cc2C1=O
CCC1=C(C)CN(C(=O)NCCc2ccc(S(=O)(=O)NC(=O)NC3CCC(C)CC3)cc2)C1=O (configuration not stated)
CC(C(=O)NC1CCCC1)N(C(=O)c1snc(C(N)=O)c1N)c1ccc2c(c1)OCCO2 (configuration not stated)
CSCCC(NC=C1C(=O)OC(C)(C)OC1=O)C(=O)O (configuration not stated)
CCCCN(CC)S(=O)(=O)N1CCC(C(=O)NCCCN2CCOCC2)CC1
O=c1cc(N2CCN(c3cccc(Cl)c3)CC2)[nH]c(=O)n1C1CCCCC1
COCC(=O)N1CCC2(CCCN(Cc3ccccc3OC)C2)CC1
COc1cccc(C2C3(C#N)C(N)=NC(OC)(OC)C23C#N)c1 (configuration not stated)
CNc1oc(C)nc1S(=O)(=O)c1ccc(C)cc1
Cc1nn(C)c(C)c1CNC(=O)c1cnn2c1NC(c1ccccc1)CC2C(F)(F)F (configuration not stated)
Cc1cc(Cl)ccc1NC(=O)CN1CCC(C(O)(c2ccccc2)c2ccccc2)CC1
O=C(O)c1sc2cc(C(F)(F)F)cnc2c1-c1ccccc1
Cc1nc2ncnn2c(C)c1CCC(=O)NCc1ccccc1
CN(C1CCCCC1)S(=O)(=O)c1ccc(NC(=S)NC(=O)c2cccs2)cc1
O=C(O)Cc1ccc(O)c(O)c1
Cc1cccc(C)c1NC(=O)N1CCC(N2CCCCC2)CC1
COC(=O)[C@@]1(Cc2ccc(F)cc2)[C@H]2c3cc(C(=O)N4CCCC4)n(Cc4ccc(Cl)c(C(F)(F)F)c4)c3C[C@H]2CN1C(=O)c1ccccc1
Cc1ccc(S(=O)(=O)CC(O)CN2CCCC2=O)cc1 (configuration not stated)
Cc1ccc(NC(=O)CCC(=O)NNC(=O)c2cccs2)c(C)c1
C=CCOc1cccc(/C=N/NC(=O)C(=O)NCc2ccco2)c1
Cc1ccc(CCN2CC(C(=O)NCCCN(C)Cc3ccccc3)CC2=O)cc1 (configuration not stated)
CC[C@H]1C2=C3C(CC[C@H]4C(OCc5ccc(F)cc5C(F)(F)F)OC[C@](C)([C@@H]34)N(C(=O)OC(C)(C)C)C2)C(COC)C1COC (some centres not stated)
NC(=O)NCc1ccc(Cl)cc1
O=C(c1cc(O)c(O)c([N+](=O)[O-])c1)c1ccccc1F
COC(=O)N1CCC2(CCCN(Cc3ccc(C#N)cc3)C2)CC1
CC(C)CN1CC[C@@]2(CCCN(C(=O)c3cnccn3)C2)C1
Cc1nc2ncnn2c(C)c1CCC(=O)NCCC1=CCCCC1
Cc1ccc(CCN2CC(C(=O)NC3CCCC3)CC2=O)cc1 (configuration not stated)
CC(=O)Nc1ccc(S(=O)(=O)NCC2CCC(C(=O)NCCC(C)C)CC2)cc1 (configuration not stated)
CN(C)C(N)=NCCC[C@H](N)C(=O)O
CCCS(=O)(=O)N1CCCC(C(=O)NCCCOCC)C1 (configuration not stated)
CSc1ccccc1N1CCN(C(=O)Nc2ccc3c(c2)NC(=O)CO3)CC1
O=C(CCCCCn1c(=S)[nH]c2cc3c(cc2c1=O)OCO3)N1CCN(C2CCCCC2)CC1
CN1CCCN(C2C3CC4CC(C3)CC2C4)CC1 (configuration not stated)
NC(N)=NC(=O)Cc1c(Cl)cccc1Cl
C[N+](C)(C)CCCCCC[N+](C)(C)C
COc1ccc(CCn2c(C)cc(C(=O)CSc3nc(N)cc(=O)[nH]3)c2C)cc1
COc1ccc(/C=C2\CCCC3C2=NN(C(=O)c2ccco2)C3c2ccc(OC)c(OC)c2)cc1OC (configuration not stated)
O=C(NCc1ccccc1)c1onc(CSc2ccc(F)cc2)c1C(=O)NCCCN1CCOCC1

AC50, active:
COc1cc(OC)c(NC(=S)Nc2cccc(C(C)=O)c2)cc1Cl 6.31 µM
CC(C)(C)c1ccc(C(=O)c2c[nH]c(C(=O)NCCCn3ccnc3)c2)cc1 5.62 µM
CN1CCN(c2ccnc(-c3ccc(N(C)C)cc3)n2)CC1 0.794 µM
Cn1cnc2c(NCc3ccccc3)nc(NCCO)nc21 5.01 µM
CCNc1ncc2nc(-c3cccs3)c(=O)n(CCc3ccccc3)c2n1 10 µM
S=C(Nc1ccccc1)Nc1nccs1 0.794 µM
O=C(Nc1ccnc(-c2cccnc2)n1)c1cccc(Cl)c1Cl 0.562 µM
COc1ccc2c(c1)Cc1cc(N=[N+]([O-])c3ccc4c(c3)Cc3cc(OC)ccc3-4)ccc1-2 1.58 µM
CC(C)OC(=O)CSc1nc(-c2ccc(F)cc2)nc2ccc(F)cc12 1.12 µM
CCc1nc(N2CCC3(CC2)OCCO3)c2nnn(Cc3ccccc3Cl)c2n1 7.08 µM
COc1ccc(CNc2ccnc(-c3cccnc3)n2)c(OC)c1 0.316 µM
CCOc1cc(CNCCO)cc(Br)c1OCc1ccccc1Cl 0.158 µM
CCCNC(=O)c1cc2c(C(F)(F)F)nn(C)c2s1 0.794 µM
CCOC(=O)N1CCN(c2nc(-c3cccs3)cc(C(F)(F)F)n2)CC1 2.82 µM
Cc1ccc(Nc2nc(-c3c(C)nc4ncccn34)cs2)cc1 3.16 µM
CCC(C)Nc1nc(OCC(F)(F)F)nc(OCC(F)(F)F)n1 (configuration not stated) 10 µM
CN(C)c1ccc(-c2nc(N3CCNCC3)c3ccccc3n2)cc1 10 µM
Cc1c2c(nc3ccccc13)-c1cccc(=O)n1C2 0.1 µM
Cc1ccc(Cc2cnc(NC(=O)c3cccs3)s2)cc1 1.41 µM
CSc1nncn1/N=C/c1ccc2c(c1)OCO2 4.47 µM
COc1ccc(/C=C(/C(=O)Nc2ccccc2C(=O)NC(C)C)c2ccccc2)cc1 15.8 µM
Cc1ccccc1-c1nc(N(C)Cc2ccco2)c2ccccc2n1 1.58 µM
Cc1noc(C)c1C(=O)N1CCC2(CCCN(C(=O)Nc3ccccc3)C2)CC1 12.6 µM
Nc1c2c(=O)oc(-c3ccccc3)cc2nn1-c1ccccc1 2.24 µM
N#Cc1cccc(-c2cc(NCc3ccccc3)ncn2)c1 1 µM
c1cncc(CNc2ncnc3ccc(-c4ccoc4)cc23)c1 0.316 µM
CC1(C)OC(=O)C(=CNc2cccc(O)c2)C(=O)O1 12.6 µM
CCSc1nnc(NC(=O)C(C(F)(F)F)C(F)(F)F)s1 15.8 µM
COc1ccccc1-c1nc(NCc2cnc(C)cn2)c2ccccc2n1 5.01 µM
Cc1ccccc1NC(=O)c1cccc2nc3ccccc3nc12 2 µM
CCC(=O)N[C@@H]1CCc2cccc(OC)c2C1 12.6 µM
O=C1C2CCCN2C(c2ccc(F)cc2)N1c1nccs1 (configuration not stated) 3.16 µM
CCc1nnc(NC(=O)c2c(C)nn(-c3ccccc3)c2Cl)s1 7.08 µM
COc1cnc(-c2ccccn2)nc1Oc1ccc(Cl)c2ccccc12 5.62 µM
O=C(NCc1cccnc1)c1sc2cc(Cl)ccc2c1Cl 1 µM
Cc1cccc(-c2nnc(SCc3ccccc3)o2)c1 14.1 µM
COc1ccccc1OCCCOc1ccc([N+](=O)[O-])cc1Cl 2 µM
